According to PubChem BioAssay AID504444 (National Center for Advancing Translational Sciences (NCATS), 2011):
About 7,500 (2.1%) of roughly 360,000 compounds were called active. Not shown: some 20% with an inconclusive outcome. This is one part of a sample in which actives are shown more often than they occur. The call rests on the fitted dose curve; in most records, active means well fitted inhibition curve with a large enough effect; inconclusive means small, poorly fitted or top-dose-only effect, or effect the other way; inactive means flat fitted curve, though single readings scatter.

experiment: Nrf2 qHTS screen for inhibitors; conditions: A549 ARE-Fluc reporter, luciferase luminescence, 18-24 h; series mostly up to 46 µM; activity change, negative = inhibition: at the top concentration; further: nearly all actives have a fitted effect of over 60% in size
How it was run: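 A549 ARE_Fluc cells (5000/well, 5% FBS OPTI-MEM) pre-incubated 2 h, then treated with compounds 18-24 h at 37C/5% CO2 in concentration-response. CellTiter-Fluor viability read first; BugLite luciferase luminescence after 15 min at room temperature gives Nrf2 activity.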
On the % scale 0 is the no-effect control and ±100 the full control effect; potency means the concentration at half of the fitted maximal effect.

SMILES	activity change, negative = inhibition	Potency
CC(=O)Nc1ccc(NC(=O)COc2ncnc3ccccc23)cc1	2.36% (inactive)	–
OC(COc1ccccc1)CN1CCN(c2cccc(Cl)c2)CC1 (configuration not stated)	5.04% (inactive)	–
O=C(Cc1ccccc1)NC(=S)Nc1ccc(N2CCCCC2)cc1	9.44% (inactive)	–
Cc1cc(NC(=O)CSc2nnnn2-c2ccc(F)cc2)no1	6.18% (inactive)	–
N#Cc1ccc(C(=O)Nc2nc(-c3cccs3)c(C(=O)C(F)(F)F)s2)cc1	–	5.17 µM (active)
CCN(c1ccccc1)S(=O)(=O)c1cccc(C(=O)NCc2ccccc2CN2CCOCC2)c1	-3.62% (inactive)	–
Cc1ccc(CN(C(=O)c2ccccc2[N+](=O)[O-])c2ccccn2)cc1	0.431% (inactive)	–
Cc1ccc(CN(C(=O)COc2ccc(Cl)cc2C)C2CCS(=O)(=O)C2)o1 (configuration not stated)	10.4% (inactive)	–
Cc1cc(C)n(-c2c(F)c(F)c(COC(=O)c3ccccc3)c(F)c2F)n1	5.92% (inactive)	–
O=C(Nn1c(-c2ccccc2)nc2ccccc2c1=O)c1ccc([N+](=O)[O-])cc1	-12.6% (inactive)	–
CC(C)(C)C(=O)Nc1ccc(C(=O)N/N=C/c2ccccc2OC(=O)c2ccc(Cl)cc2Cl)cc1	–	13 µM (active)
O=C(NCCC(=O)N1O[C@@H]2C=C[C@H]1C2)OCC1c2ccccc2-c2ccccc21	12% (inactive)	–
Oc1ccc(Cl)cc1C1C=C(c2ccc3c(c2)OCO3)NC(c2ccc(F)c(Br)c2)N1 (configuration not stated)	-10.6% (inactive)	–
CC(C)S(=O)(=O)c1csc(NC(=O)Nc2ccc(Cl)cc2)c1Cl	–	20.6 µM (active)
Cc1ccc(NC(=O)COc2ccc(/C=N\NC(=O)c3cccnc3)cc2)cc1C	-21.1% (inactive)	–
Cc1nc2sc3c(c2c(=O)n1NC(=O)CCl)CCCC3	-11.4% (inactive)	–
CN(CC(=O)NCC(c1ccccc1)N1CCCC1)S(=O)(=O)c1ccc(Cl)cc1 (configuration not stated)	13.6% (inactive)	–
COCC(=O)N(C)[C@H]1C[C@H]2c3cc(Oc4ccccc4C)ccc3CCN2C(=O)[C@H]1[C@H](C)O	0.467% (inactive)	–
CCCCOc1ccc(CN2C(=O)C(=O)c3cc(Br)cc(C)c32)cc1OC	-12.3% (inactive)	–
COc1ccc(CC(=O)Nc2nc(-c3ccc(F)c(F)c3)cs2)cc1OC	–	1.84 µM (active)
CCCC12CN3CC(CCC)(CN(C1)C3c1c[nH]c3ccc(OC)cc13)C2=O (configuration not stated)	-15.7% (inactive)	–

SMILES	activity change, negative = inhibition	Potency
CN1CCN(S(=O)(=O)c2cccc(C(=O)O)c2)CC1	8.01% (inactive)	–
COc1ccc(NC(=O)C2CCCN(S(=O)(=O)c3cccc4cccnc34)C2)cc1OC (configuration not stated)	-26.2% (inactive)	–
FC(F)(F)c1ccc(-c2cccc3c2C2CC3CCN2Cc2ccccc2)cc1 (configuration not stated)	-5.75% (inactive)	–
Cc1noc(C)c1NC(=O)Nc1ccc2c(c1)C(=O)N([C@H](C)CO)C[C@H](C)[C@@H](CN(C)C(=O)Nc1ccc(C(F)(F)F)cc1)O2	-5.04% (inactive)	–
Cc1nc(N2CCOCC2)c2c(C)c(C(=O)Nc3ccc(C(F)(F)F)cc3)sc2n1	–	9.2 µM (active)
CCCN(CC(=O)Nc1ccccc1C)C(=O)c1cc(=O)[nH]c2ccccc12	11.2% (inactive)	–
Cc1cccc(N2CCN(C3=C(c4ccccc4)C(=O)c4ccccc43)CC2)c1C	-4.19% (inactive)	–
CCc1ccccc1NC(=O)Cn1c(=O)n(CC2CCC(C(=O)NCCc3ccccc3)CC2)c(=O)c2ccccc21 (configuration not stated)	15.4% (inactive)	–
Clc1ccc2c(c1)C1=C(C(c3ccncc3)O2)C(c2ccc(Br)cc2)n2ncnc2N1 (configuration not stated)	–	13 µM (active)
COc1ccccc1N1CCN(C(=O)CCS(=O)(=O)c2ccc3c(c2)NC(=O)C(C)S3)CC1 (configuration not stated)	-2.57% (inactive)	–
CC(=O)Nc1cccc(/C(C)=N/NC(=O)c2c(-c3ccccc3Cl)noc2C)c1	–	9.2 µM (active)
CCCCOc1ccc(-c2ncc(C(=O)OCC)c(N)n2)cc1	-13.9% (inactive)	–
COc1ccc(NS(=O)(=O)c2cc(C(=O)Nc3ccccc3C(=O)O)ccc2C)cc1	12.1% (inactive)	–
CC(C)c1cc(N=O)cc(C(C)C)c1O	15.6% (inactive)	–
Cc1nc2nc(SCC(=O)N(Cc3ccccc3)C(C)C)nn2c(C)c1Cc1ccccc1Cl	8.79% [at 9.27 µM] (inactive)	–
COc1ccc(C(=O)NCC(=O)N/N=C/c2ccc([N+](=O)[O-])s2)cc1OC	–	25.9 µM (active)
CC(=O)c1cccc(OCc2cc(C(=O)NC(C)Cc3cccnc3)no2)c1 (configuration not stated)	7.73% (inactive)	–
Cc1ccc(N=C2NC(=O)/C(=C/C=C/c3ccco3)S2)cc1C	-21.9% (inactive)	–
O=C(CN1CCCSc2ccccc21)N1CCN(S(=O)(=O)c2ccccc2)CC1	-12.5% (inactive)	–
O=C(NCCCNc1ccc([N+](=O)[O-])cc1Cl)c1ccccc1F	-0.648% (inactive)	–
O=C1C=CC(=O)N1c1ccc(N2CCCCC2)cc1	–	25.9 µM (active)

SMILES	activity change, negative = inhibition	Potency
CCN(CC)S(=O)(=O)c1ccc(NC(=O)c2cnc(C)cn2)cc1	-2.49% (inactive)	–
O=C(NN=Cc1ccccc1O)NN=Cc1ccccc1O	0.438% (inactive)	–
C=CCC[C@@H](Cc1ccc(F)cc1)C(=O)OC[C@@H](C)NC(=O)[C@H](CC=C)CC(=O)N(CCO)Cc1ccccc1	-20.4% (inactive)	–
CC[C@]12c3[nH]c4ccc(OC)cc4c3CCN1C(=O)C(CC(=O)NCc1ccco1)C[C@@H]2C(=O)N1CCN(C(=O)C2CC2)CC1 (some centres not stated)	2.5% (inactive)	–
CCCN(C(=O)Cn1cc(S(=O)(=O)N2CCN(c3ccccc3F)CC2)c2ccccc2c1=O)c1cccc(C)c1	11.7% (inactive)	–
O=C(CCc1ccccc1)NNC(=O)c1ccc(Br)cc1	3.41% (inactive)	–
CSC(=S)N/N=C/c1c[nH]c2ccccc12	3.83% (inactive)	–
CCN1C[C@@H]2[C@@H]3C(=O)N(C)C(=O)[C@@H]3[C@](C)(C1=O)N2C(=O)c1ccccc1	-7.53% (inactive)	–
CCN(CC)CCNC(=O)Cn1ncc2c3ccccc3n(Cc3ccccc3C)c2c1=O	6.67% (inactive)	–
CCOC(=O)C1CCCN(C(=O)c2ccc3c(c2)sc2nc(-c4ccc(CC)cc4)cn23)C1 (configuration not stated)	-9.95% (inactive)	–
C=CCNc1scc(-c2ccccc2)[n+]1CC=C	17.2% (inactive)	–
Cc1ccc(CN2CCC(CNC(=O)c3cnn(-c4ccc(C)cc4)c3C3CCN(C(=O)OC(C)(C)C)CC3)CC2)cc1	-41.9% (inactive)	–
CC(NS(=O)(=O)c1ccc(Cl)cc1)C(=O)Nc1ccc2c(c1)OCCO2 (configuration not stated)	0.41% (inactive)	–
COC(=O)c1ccc(CSc2nnc(NC(C)C)s2)cc1	9.82% (inactive)	–
COc1cccc(CNC(=O)CSc2c3c(nc4cc(Cl)ccc24)CCCC3)c1	-28.8% (inactive)	–
C#CCOCCOCCOCCNc1nc(N2CCN(C(=O)[C@H](CO)n3cc([C@@H](N)C(C)C)nn3)CC2)nc(N2CCN(C(=O)[C@H](CCC(=O)O)n3cc([C@@H](N)[C@H](C)CC)nn3)CC2)n1	10.7% (inactive)	–
O=C(c1ccccc1)N1CCN(C(=O)c2cc3nc(-c4ccccc4)cc(C(F)(F)F)n3n2)CC1	–	25.9 µM (active)
O=c1[nH]cnc2c1c(-c1ccccc1)cn2-c1ccc(F)cc1	–	25.9 µM (active)
COc1cc(CC(=O)Nc2nc(-c3ccc(F)c(F)c3)cs2)cc(OC)c1OC	–	11.6 µM (active)
COc1ccccc1-c1sc2ccccc2c1-c1ccc(Br)nc1	4.2% (inactive)	–
